These results are taken from the supplement of paper PMC8047044.

Structures are written as SMILES. Values joined by “and” are separate entries in the source; they are usually repeats but may differ in a detail not shown here. Equal entries are not always repeated.

The subject of the experiment is Neuro-2a. The experiment is described as follows: neurite formation score, plate-normalized to DMSO control mean 5.04 (score (0-8 scale)); higher = more or longer neurites. Particulars: 0.1 µM. As to the method: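 Neuro-2a mouse neuroblastoma cells in PLL-coated 96-well plates were pre-treated for 1 h in DMEM(+) with each kinase inhibitor at 0.1 µM, then switched to serum-free DMEM(-) with inhibitor to induce neurite outgrowth and fixed about 2-3 h later. Three blinded observers scored neurite formation from 0 (no neurites) to 8 (long neurites on almost all cells).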
In the case of `O=c1cc(-c2ccccc2)oc2c(O)c(O)ccc12` [7,8-Dihydroxyflavone], the neurite formation score worked out at 5.08.
The molecule `CNc1nc(Nc2ccc(C(=O)N3CCOCC3)cc2OC)ncc1Cl` came in with a neurite formation score of 4.58.
To `Cc1nc(NC(=O)N2CCC[C@H]2C(N)=O)sc1-c1ccnc(C(C)(C)C(F)(F)F)c1` belongs 5.21.
To `Cc1cc(Nc2nc(N[C@@H](C)c3ncc(F)cn3)ncc2Cl)[nH]n1` belongs 3.09.
Take `C[C@H]1[C@H](C)CC[C@]2(C(=O)O)CC[C@]3(C)C(=CC[C@@H]4[C@@]5(C)C[C@@H](O)[C@H](O)[C@@](C)(CO)[C@@H]5CC[C@]43C)[C@H]12` [Asiatic acid]: the neurite formation score stood at 5.08.
The value for `C=CC(=O)Nc1ccc2ncnc(Nc3ccc(OCc4cccc(F)c4)c(Cl)c3)c2c1` was 4.21; that for `O=c1cc(-c2cccc3c2Sc2ccccc2S3)oc(N2CCOCC2)c1` was 1.92; that for `C[S+]([O-])c1ccc(-c2nc(-c3ccc(F)cc3)c(-c3ccncc3)[nH]2)cc1` (stereo not given) was 4.88.
`CC1(C)CNc2cc(NC(=O)c3cccnc3NCc3ccncc3)ccc21` [Motesanib Diphosphate (AMG-706)] yielded a neurite formation score of 4.92.
As for `COc1cc(Nc2ncc(F)c(Nc3ccc4c(n3)NC(=O)C(C)(C)O4)n2)cc(OC)c1OC`, the neurite formation score is 4.58.
In turn, `COc1cc2nccc(Oc3ccc(NC(=O)Nc4cc(C)on4)c(Cl)c3)c2cc1OC` [Tivozanib (AV-951)] gave a neurite formation score of 4.71.
The value for `CCNc1nc(Nc2cc(F)c(C(=O)N3CCOCC3)cc2OC)ncc1C(F)(F)F` was 3.75; that for `c1nc2c(NC3CCCCC3)nc(Nc3ccc(N4CCOCC4)cc3)nc2[nH]1` [Reversine] was 4.92.
As for `CC(C)n1nc(-c2ccc3oc(N)nc3c2)c2c(N)ncnc21`, the neurite formation score is 5.25.
The molecule `Cc1cc(C)c(/C=C2\C(=O)Nc3ccccc32)[nH]1` registered a neurite formation score of 5.25.
The value for `COc1ccc(CNc2nc(N(CCO)CCO)nc3c2ncn3C(C)C)cc1` was 4.04.
Consider `CN1CCN(C2CCN(C(=O)Nc3cc(Oc4ccc(NC(=O)C5(C(=O)Nc6ccc(F)cc6)CC5)c(F)c4)ccn3)CC2)CC1` [Golvatinib (E7050)], for which the neurite formation score is 3.76.
To `CC(C)NC[C@@H](C(=O)N1CCN(c2ncnc3c2[C@H](C)C[C@H]3O)CC1)c1ccc(Cl)cc1` belongs 5.04.
The value for `CS(=O)(=O)N1CCC(NC(=O)c2[nH]ncc2NC(=O)c2c(Cl)cccc2Cl)CC1` was 5.09; that for `Cn1sc(=O)n(Cc2ccccc2)c1=O` was 4.25.
Take `Nc1nc(NCCNc2ncc(-n3ccnc3)c(-c3ccc(Cl)cc3Cl)n2)ccc1[N+](=O)[O-]`: the neurite formation score is 4.92.
Consider `CNc1nc(Nc2cnn(C3CCN(C4COC4)CC3F)c2Cl)ncc1C(F)(F)F` (stereo not given), for which the neurite formation score was 4.75.
The value for `O=C(Nc1ccc2[nH]nc(-c3ccncc3)c2c1)[C@@H]1CCN(CC(=O)N2CCN(c3ccc(-c4ncccn4)cc3)CC2)C1` was 5.09; that for `O=C1NC(=O)/C(=C\c2ccc3nccnc3c2)S1` was 5.09.
To `Cc1cnc(NC(=O)Nc2cc(Br)c(C)cc2OC[C@@H]2CNCCO2)cn1` belongs 4.58; to `O=C(NCCO)c1cccc(-c2cc(Nc3ccc(OC(F)(F)F)cc3)ncn2)c1`, 4.92.
Turning to `Cc1cc(CS(=O)(=O)c2ccccc2)cc(OCc2ccc(CN3CCC[C@@H]3CO)cc2)c1`, the neurite formation score was 5.58.
Regarding `Cc1c[nH]c(/C=C2\C(=O)Nc3ccccc32)c1CCC(=O)O`, the neurite formation score is 5.92.
To `O=C1NC(=O)C(c2ccccc2[N+](=O)[O-])=C1Nc1ccc(O)c(Cl)c1` belongs 5.21; to `OCCn1cc(-c2cnc3nnn(Cc4ccc5ncccc5c4)c3n2)cn1`, 3.25; to `CNC(=O)c1ccccc1Nc1nc(Nc2ccc(N3CCOCC3)cc2OC)ncc1Cl`, 4.58.
The value for `Cc1ccc2nc(NCCN)c3ncc(C)n3c2c1` was 4.09 and 3.42.
`CNC(=O)Nc1ccc(-c2nc(N3CC4CCC(C3)O4)c3cnn(C4CCC5(CC4)OCCO5)c3n2)cc1`: the neurite formation score is 4.75.
To `Cc1nc(Nc2ncc(C(=O)Nc3c(C)cccc3Cl)s2)cc(N2CCN(CCO)CC2)n1` belongs 2.38.
To `Cc1c(CN2CCN(C(=O)[C@H](C)O)CC2)sc2c(N3CCOCC3)nc(-c3cnc(N)nc3)nc12` belongs 4.42; to `COc1ccc(-c2cc3c(C)nc(N)nc3n([C@H]3CC[C@H](OCCO)CC3)c2=O)cn1`, 4.92; to `COc1ccc(-c2ccc3c(N4CCOC[C@@H]4C)nc(N4CCOC[C@@H]4C)nc3n2)cc1CO`, 3.21.
To `CNC(=O)c1ccc(-c2cnc3ncc(Cc4ccc5ncccc5c4)n3n2)cc1F` belongs 4.09.
For the molecule `COc1ccc(-c2ccc3c(N4CCOCC4)nc(N4C[C@@H](C)O[C@@H](C)C4)nc3n2)cc1CO`, the neurite formation score turned out to be 4.25.
With `C#Cc1cccc(Nc2ncnc3cc4c(cc23)OCCOCCOCCO4)c1` [Icotinib], the neurite formation score turned out to be 5.09.
